FBPA Giardia inh: blocks Giardia fructose-bisphosphate aldolase activity; A8B2U2; purified Giardia FBPA; Potency, µM (series often up to 59.6 µM), for inactives: at the top dose activity, negative = inhibition, actives largely listed as inhibitors; 290,000 tested, 0.71% active; AID 2451; also: potency is read from the fitted curve at half-maximal effect; nearly all actives have a fitted effect of over 55% in size
Target sequence (A8B2U2 whole entry, looked up): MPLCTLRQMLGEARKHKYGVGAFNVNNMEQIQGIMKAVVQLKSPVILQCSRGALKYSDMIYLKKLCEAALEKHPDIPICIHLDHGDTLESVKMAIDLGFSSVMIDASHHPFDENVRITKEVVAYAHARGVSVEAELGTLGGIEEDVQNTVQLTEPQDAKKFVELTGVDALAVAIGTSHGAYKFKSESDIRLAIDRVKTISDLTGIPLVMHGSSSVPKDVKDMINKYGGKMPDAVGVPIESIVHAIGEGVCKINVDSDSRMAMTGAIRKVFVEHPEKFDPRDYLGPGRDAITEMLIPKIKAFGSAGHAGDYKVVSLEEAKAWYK
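40 nM FBPA preincubated 10 min at RT with compound (up to 57.5 uM final), then substrate plus GAPDH/TPI/NAD/arsenate coupling and diaphorase/resazurin added. Fluorescence read after 20 min at RT, 525/598 nm.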
HCMV antiviral: human cytomegalovirus inhibition | HFF cells, HCMV-luciferase reporter, 72 h; stronger effect = lower value | activity change, negative = inhibition, % at 57.5 µM | 410,000 tested, 4.5% active; in the data active = activity change below about -60%; inconclusive = no clear call, values can overlap the other calls; inactive = above about -39%
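Human foreskin fibroblasts infected with luciferase-reporter HCMV at MOI 1 PFU/cell, compounds at two doses. Luciferase measured 72 h post infection; normalized to buffer-only basal and Salinomycin (10uM) controls.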
VACV mCherry inh: inhibitors of vaccinia virus infection (mCherry reporter signal). Vaccinia virus mCherry reporter infection, fluorescence. Potency, µM (top dose mostly 36.5 µM), without a hit: at the top dose activity change, negative = inhibition, hits mostly inhibitors. 310,000 tested, 0.63% active. AID 720579; calls by dose curve; tested in A549 cells; also: potency is read from the fitted curve at half-maximal effect; nearly all actives have a fitted effect of over 35% in size
HCV inh: blocks hepatitis C virus | Huh7.5.1 HCVcc-Cre infection, luciferase reporter, 44 h | Potency, µM (highest dose often 41.8 µM), for inactives: at the top dose activity change, negative = inhibition, hits mostly inhibitors | 340,000 tested, 3.4% active; also: potency is read from the fitted curve at half-maximal effect
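After 44 h co-culture of compound, cells and HCVcc-Cre (~0.5 moi), substrate is added for 15 min at room temperature and luciferase measured over 15 sec. Cells were seeded at 1,000/well and pre-cultured 4 h.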
Vaccinia Venus: vaccinia inhibition (Venus reporter); 330,000 tested, 0.46% active; Vaccinia virus Venus reporter expression, fluorescence; Potency, µM (series often up to 36.5 µM), for the others: at the highest dose activity change, negative = inhibition, usual class: inhibitors; calls by dose curve; tested in A549 cells; also: potency is read from the fitted curve at half-maximal effect; nearly all actives have a fitted effect of over 30% in size
FMDV inh: antivirals against foot and mouth disease virus | FMDV antiviral cell-based qHTS | Potency, µM (series often up to 57.9 µM), for inactives: at the highest dose activity change, negative = inhibition, hits mostly inhibitors | 410,000 tested, 1.2% active; calls by dose curve; tested in HEK293T cells; also: read-out not given here; potency is read from the fitted curve at half-maximal effect; nearly all actives have a fitted effect of over 45% in size
* hit, by the source's call; i = inactive; ? = inconclusive; / = no result given; [ ] = dose if it differs, or a comment. This is a sample that favours compounds with a hit; in the whole collection about 7.5% have one here. Unless noted, calls follow the shape of the dose curve; as a rule, active = well fitted curve in the direction sought with a large enough effect; inconclusive = small, poorly fitted or top-dose-only effect, or another doubt; inactive = no such curve, though single readings can be large; an effect the other way counts as inactive or inconclusive. % is scaled to controls: 0 for no effect and ±100 for the full control effect.

SMILES	FBPA Giardia inh	HCMV antiviral	VACV mCherry inh	HCV inh	Vaccinia Venus	FMDV inh
CCCN(CCC)C(=O)Cn1c(=O)n(-c2ccc(C)cc2)c(=O)c2ccc(C(=O)NCc3ccccc3Cl)cc21	/	-13	-23%	/	-20%	68%
COC(=O)C1=C(C)N(Cc2ccc(C(F)(F)F)cc2)C(=NCc2ccc3c(c2)OCO3)NC1c1ccccc1 (centres undefined)	/	-100*	/	/	/	/
CCOC(=O)C1=C(CC)Nc2ccccc2N=C1NC(=O)c1cc(C)on1	/	0	/	-3%	/	6%
COc1ccc(Oc2ccc(/C=C/C(=O)c3cccc(OC)c3)cc2[N+](=O)[O-])cc1	9%	?	-26%	?	-2%	32µM*
CN(C)CCNC(=O)c1ccc2c(c1)NC(=O)c1ccccc1S2	3%	-11	/	8.9µM*	/	-12%
CCc1ccc(CNC(=O)c2ccc3c(c2)N=C(C)c2cc(C)ccc2S3)cc1	/	-25	?	/	?	-11%
Cc1ccc(C2Oc3ccccc3C3=C2C(c2cccs2)n2ncnc2N3)cc1 (centres undefined)	-6%	-14	/	13µM*	/	0%
COc1ccccc1-c1ccc2n(c1=O)C[C@@H]1[C@@H](CO)[C@H](C(=O)NCCCN(C)C)N(C(C)=O)[C@H]21	/	3	/	/	/	/
CCOCCCNc1nc2ccccc2[nH]1	-16%	16	/	?	-14%	-11%
COc1ccccc1NC(=O)Cc1c(C(=O)O)[nH]c2ccc(Cl)cc12	/	-26	-4%[7.34 µM]	/	-6%[7.34 µM]	-23%
NC(=S)NN=Cc1nccc2c(C(F)(F)C(F)(F)C(F)(F)F)cccc12	/	-99*	0.32µM*	/	1µM*	-8%
Cc1nn(-c2ccccc2)c2c1N(CC(=O)N1CCN(c3ccccc3F)CC1)C(=O)CS2	/	-4	-17%	/	-14%	0%
CN(c1ccccc1)S(=O)(=O)c1cccc(NC(=O)c2cccc(C#N)c2)c1	/	0	/	10µM*	/	25µM*
C/C(N)=C(/C#N)C(=O)CSc1cc(C)c2cc(C)cc(C)c2n1	1%	-7	-16%	10µM*	-20%	4%
COc1cccc(-n2cc(C(=O)NCCc3ccc(C)cc3)c3ccccc3c2=O)c1	/	-61*	-8%	/	-6%	-5%
ClC(Cl)(Cl)c1nc2ccccc2n2nncc12	2%	-88*	?	13µM*	?	?
COc1cc(-c2nnc(SCC(=O)NCc3ccccc3Cl)o2)cc(OC)c1OC	/	-23	-24%	/	-15%	?
CCCCCCCCCCCCCCCC[n+]1ccc(/C=N/O)cc1	5%	-97*	11µM*	?	10µM*	?
Cc1ccc(NC(=O)Cn2c(O)c(N=NC(N)=O)c3ccccc32)cc1	1%	-35	-7%	-24%	-14%	1%
COc1cc(C(=O)NCCN2C(=O)S/C(=C\c3cccs3)C2=O)cc(OC)c1OC	-1%	79	-16%	?	-14%	28%
CCOc1ccccc1-n1ccnc(NCc2ccc(F)cc2)c1=O	/	17	-2%	/	-2%	-9%
Cc1cccc(-n2cnc3cc(C(=O)NCC4CCCO4)ccc32)c1 (centres undefined)	/	-2	?	/	-24%	-9%
CC(C)S(=O)(=O)c1csc(NC(=O)Nc2cccc([N+](=O)[O-])c2)c1Cl	-21%	6	/	25µM*	/	?
Nc1cccc2c(O)cccc12	/	-102*	-9%	22%	-6%	-4%
Cc1ccc2c(c1)nnn2C1CCN(CC(=O)N2c3ccccc3CC2C)CC1 (centres undefined)	/	-76*	-8%	-22%	-16%	?
SMILES	FBPA Giardia inh	HCMV antiviral	VACV mCherry inh	HCV inh	Vaccinia Venus	FMDV inh
Cn1c(-c2ccc(-c3ccccc3)cc2)c[nH]c1=S	4%	?	/	5µM*	?	20%
CCCS(=O)(=O)NC(=O)C1(C)CCCN(C(=O)c2oc3ccccc3c2C)C1 (centres undefined)	/	38	7%	/	0%	39%
Cc1c(-c2ccccc2)nc2ccccc2c1C(=O)Oc1ccc([N+](=O)[O-])cc1	/	-76*	/	?	-7%	?
CC1CCC(NC(=O)c2ccc(COc3ccccc3)o2)CC1 (centres undefined)	/	-7	-10%	?	-9%	-18%
COc1cccc(N2CCN(c3nc(-c4ccccc4C)cc(=O)[nH]3)CC2)c1	15%	-98*	/	?	/	-12%
CN(/N=C/c1ccc(O)cc1O)c1ncc(C(F)(F)F)cc1Cl	6%	-74*	/	-28%	/	-23%
COc1cccc(OCC(Cn2c(C)nc3ccccc32)OC(C)=O)c1 (centres undefined)	-1%	-70*	i	?	-7%	-23%
CCOc1ccc(Br)cc1C(=O)Nc1ccc(C(=O)NCC(C)C)cc1	22%	-80*	-22%	?	-18%	-29%
Cc1cccc(N2CCN(C(=O)Cn3c(C)c4cnn(-c5ccccc5)c(=O)c4c3C)CC2)c1C	/	-81*	?	/	-26%	28µM*
N#CC(C#N)=NNc1ccc([N+](=O)[O-])cc1	1%	-91*	-2%	11µM*	31%	-21%
O=C(c1ccccc1)C(CN1CCCCC1)c1ccccc1 (centres undefined)	/	-68*	?	?	?	28µM*
Cc1ccccc1-c1cc2nc(NCc3cccnc3)n(C)c(=O)c2s1	/	34	8%	/	-18%	0%
O=C1c2ccccc2S(=O)(=O)c2cc(C(=O)N3CCC(C(=O)N4CCCCC4)CC3)ccc21	/	17	?	1%	1.4µM*	-4%
COc1cccc(OC)c1C(=O)OCC(=O)NC1CCCCCC1	/	?	/	-13%	/	8%
CN(CC(=O)Nc1cccc(S(=O)(=O)NC2=NCCCCC2)c1)Cc1ccc(C(C)(C)C)cc1	-2%	9	i	?	-22%	-17%
FC(F)(F)c1cccc(-c2cc3c(Nc4ccncc4)nccc3[nH]2)c1	/	-15	/	/	/	/
CC1(C(=O)Nc2ccc3c(c2)OCO3)Cc2c(-c3ccccc3)ccnc2O1 (centres undefined)	/	-12	13%	/	-5%	-9%
CCn1c(SCC(=O)N2CCN(c3ccccc3)CC2)nnc1-c1c[nH]c2ccccc12	-1%	-75*	?	8.9µM*	?	?
Cc1ccc2c(c1)N(C(=O)CCC(=O)N1CCN(c3ccccn3)CC1)CC(C)O2 (centres undefined)	-11%	-71*	i	-10%	-15%	-8%
CCOC(=O)N/N=C\c1ccc([N+](=O)[O-])s1	0%	?	?	?	-15%	-5%
COc1cc(C=O)ccc1OCCCOc1ccccc1C(=O)O	/	26	/	-13%	-19%	8.9µM*
Cc1cnc(NC(=O)CSc2ccc(Cl)cc2)s1	-3%	5	-15%	8%	-21%	-10%
c1ccc(-c2cc3ccccc3[nH]2)cc1	-6%	-65*	-14%	?	-9%	19%

Assay outcomes: PubChem BioAssay, National Center for Advancing Translational Sciences (NCATS)
